# Screening results deposited in PubChem BioAssay by National Center for Advancing Translational Sciences (NCATS).
# In the library only some 19% were active in any assay of this set; here they are far more common.
# TDP1 cell noCPT: qHTS for Inhibitors of human tyrosyl-DNA phosphodiesterase 1 (TDP1): qHTS in cells in absence of CPT. Potency, µM (doses to about 46.2 µM), hits mostly inhibitors. 15% of 420,000 active. AID 686978, 2013. DT40 Tdp1-/- hTDP1 cells, no CPT, ATP luminescence, 48 h; also: nearly all actives have a fitted effect of over 55% in size
#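 Growth kinetics read by CellTiter-Glo luminescence after ≥48 hr at 37 °C. Cells: DT40 Tdp1-/- stably carrying human TDP1, 400 per well, compound exposure in the absence of CPT (DMSO vehicle).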
# KB-V1 cytotox: KB-V1 MDR subline cytotoxicity | KB-V1 MDR cells viability, CellTiter-Glo, 72 h | 3.4% of 400,000 active | Potency, µM (titrated, usually from 46.1 µM), actives largely listed as cytotoxic; also: nearly all actives have a fitted effect of over 60% in size
#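 KB-V1 cells (P-gp-expressing MDR subline of KB-3-1) in phenol-red-free DMEM with 10% FBS were exposed to library compounds over a concentration series for 72 h at 37 degrees C. Viability read by CellTiter-Glo luminescence; concentration-effect curves fitted after normalization.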
# HT1080 IDH1KD tx: HT-1080 IDH1 knockdown cell toxicity (counter line); HT-1080 IDH1 knockdown viability, ATP luminescence, 48 h; 2% of 360,000 active; Potency, µM (top dose mostly 46.1 µM), most hits filed as cytotoxic; AID 686971
#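 Cytotoxicity counter-line: IDH1KD HT-1080, 48 h, CellTiter-Glo. Curves classed by r2, magnitude and activity.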
# KB-3-1 tox: KB-3-1 parental cell cytotoxicity; AID 1347075; 1.4% of 400,000 active; KB-3-1 viability, CellTiter-Glo ATP luminescence, 72 h; Potency, µM (top dose mostly 46.1 µM), actives largely listed as cytotoxic; also: nearly all actives have a fitted effect of over 60% in size
#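 Parental KB-3-1 adenocarcinoma cells in phenol-red-free DMEM with 10% FBS were pin-treated with compounds at several concentrations, incubated 72 h at 37 °C, and viability read by CellTiter-Glo luminescence; concentration-effect curves were fitted after normalization.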
# DT40 TDP1 CPT: growth inhibition of DT40 Tdp1-/-;hTDP1 cells with camptothecin (screen for TDP1 inhibitors); Potency, µM (highest dose often 46.2 µM), actives largely listed as inhibitors; 12% of 420,000 active; chicken DT40 Tdp1-/-;hTDP1 cells + 20 nM CPT, ATP luminescence, 48 h; AID 686979; also: nearly all actives have a fitted effect of over 55% in size
#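 Chicken DT40 Tdp1-/- cells complemented with human TDP1, 400 cells/well, exposed to compounds plus 20 nM camptothecin for at least 48 h at 37 C; viability read as ATP content by CellTiter-Glo luminescence.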
# HT1080-NT tox: kills 2HG-producing HT-1080-NT fibrosarcoma cells; HT-1080-NT fibrosarcoma viability, CellTiter-Glo ATP luminescence, 48 h; Potency, µM (series often up to 46.1 µM), usual class: cytotoxic; 1.6% of 360,000 active; AID 686970;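 also: NT is the 2HG producing partner of a matched IDH1 knockdown line; nearly all actives have a fitted effect of over 55% in size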
#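 Viability by CellTiter-Glo luminescence after 48 h compound exposure at 37C of HT-1080-NT cells (750/well, RPMI, 5% FBS). % activity scaled between DMSO wells and medium-only wells, then curve-fitted and categorized by curve class.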
# A number is an active result; 0 = inactive; ? = inconclusive; - = not tested or not shown; [ ] = remark or other dose. Calls follow the shape of the dose curve; as a rule, active = well fitted curve in the direction sought with a large enough effect; inconclusive = small, poorly fitted or top-dose-only effect, or another doubt; inactive = no such curve, though single readings can be large; an effect the other way counts as inactive or inconclusive.
SMILES,TDP1 cell noCPT,KB-V1 cytotox,HT1080 IDH1KD tx,KB-3-1 tox,DT40 TDP1 CPT,HT1080-NT tox
O=C(Cc1ccc(Cl)cc1)N/N=C/c1ccc(O)c(O)c1,13µM,?,0,?,?,0
COc1ccc(CN2COc3ccc4c(-c5ccccc5)cc(=O)oc4c3C2)cc1,16.4µM,0,-,0,?,-
O=C1[C@@H]2[C@@H](CN3CN(c4ccccc4)N=C(c4ccccc4)[C@@]23c2ccccc2)C(=O)N1c1ccccc1,13µM,0,0,0,5.8µM,0
CCN1CCN(Cc2c(C)[nH]c3ccc(OC)cc3c2=O)CC1,?,0,0,0,0,0
CCOc1ccc(-n2c(-c3ccc(C)cc3)nc3c(cnn3-c3ccccc3)c2=O)cc1,?,0,-,0,0,-
CN(CCN1CCOCC1)Cc1nc(-c2ccccc2)no1,0,0,0,0,0,0
CC(C)(C)C(=O)Nc1ccc(C(=O)N/N=C/c2ccccc2OC(=O)c2ccccc2)cc1,7.3µM,?,?,?,6.5µM,?
O=C(Nc1nccs1)c1ccc(CSc2nnnn2-c2ccccc2)cc1,0,0,?,?,13µM,?
CCCCCCCC/C=C\CCCCCCCC(=O)N[C@@H](CO)Cc1ccc(O)cc1,11µM,-,-,-,12µM,-
O=C(CCC(=O)NCc1ccccc1)NCc1ccccc1,0,0,0,0,0,0
CC1CCCCN1S(=O)(=O)c1ccc(C(=O)N(CCCN(C)C)c2nc3ccc(Br)cc3s2)cc1 (stereo unspecified),?,23µM,?,?,21µM,18µM
Cc1ccc2[nH]c(CSc3nnc(NC(=O)COc4ccccc4Cl)s3)cc(=O)c2c1,?,0,-,0,?,-
CC(=O)OCC(=O)[C@@]1(O)CCC2C3CCC4=CC(=O)CC[C@]4(C)C3[C@@H](O)C[C@@]21C (stereo partly specified),0,-,-,-,?,-
COc1ccccc1-c1cccc2nccn12,0,0,0,0,?,0
N[C@@H](Cc1ccccc1)C(=O)N1CCC(C(=O)N[C@@H](CCC(=O)O)C(=O)O)CC1,0,0,0,0,0,0
Cc1ccc(CN2CCSc3ccc(C(=O)Nc4ccc(Cl)cc4)cc32)cc1,?,0,-,0,23µM,-
COc1ccc(CNC(=O)CSc2ncn[nH]2)cc1OC,0,0,0,0,0,0
Oc1ccccc1C=NNc1nc2ccccc2s1,0.052µM,0,8.2µM,?,0.065µM,18µM
Cc1ccc(C)c(N/C(N)=N/c2nc(C)cc(C)n2)c1,13µM,16µM,0,0,21µM,0
CCC(C)c1ccc(O)c(NC(=S)NC(=O)c2cccs2)c1 (stereo unspecified),23.1µM,?,?,0,13µM,0
Cc1cccc(N2CCN(C(=O)CCC(=O)N3CC(C)Oc4ccc(C)cc43)CC2C)c1 (stereo unspecified),?,0,0,0,16.4µM,0
NS(=O)(=O)c1ccc(N=C2C(=O)Nc3ccccc32)cc1,0,0,0,0,0,0
COc1ccc(Nc2nc(NCc3ccco3)nc(N/N=C/c3ccccc3)n2)cc1,?,0,0,0,?,0
C(=C\c1ccccn1)/c1ccccc1,0,0,-,?,0,-
Cc1c(-c2ccc(Cl)cc2)c(=O)oc2c(CN3CCN(C)CC3)c(O)ccc12,23.1µM,0,-,0,?,-
SMILES,TDP1 cell noCPT,KB-V1 cytotox,HT1080 IDH1KD tx,KB-3-1 tox,DT40 TDP1 CPT,HT1080-NT tox
CCOc1cccc2c1OC(c1cc(OC)c(OC)c(OC)c1)N1N=C(c3ccc(C)o3)CC21 (stereo unspecified),25.9µM,0,?,0,?,0
Cc1ccc(Cn2c(CO)cnc2SCC(=O)Nc2ccc(C)c(Cl)c2)cc1,23.1µM,0,-,0,18.4µM,-
COc1ccc(-c2ccnc(SCC(=O)N3CCN(c4ccccc4)CC3)n2)cc1,0,0,0,0,0,0
COc1ccc(CN2CC[C@H]3C=CCc4cccc(c43)C2)cc1,?,0,0,0,?,0
O=C(/C=C/c1cccs1)N1CCN(c2ccc(F)cc2)CC1,?,?,0,0,0,0
Cc1cc(C)cc(NC(=O)C2CCCN(S(=O)(=O)c3cccc4nsnc34)C2)c1 (stereo unspecified),16µM,0,-,0,18µM,-
CC(=O)Nc1ccc(N2CCN(Cc3ccccc3)CC2)cc1,0,0,0,0,0,0
Cc1ccccc1OCC(O)Cn1c(=N)n(CCN2CCCCC2)c2ccccc21 (stereo unspecified),4.6µM,-,-,-,5.8µM,-
Cc1nccn1CC(=O)N/N=C/c1c[nH]c2ccccc12,?,0,0,0,0,0
CC12CCC(C(=O)N(CSC(=S)N/N=C\c3ccccc3O)C1=O)C2(C)C (stereo unspecified),15µM,0,?,0,?,?
Cc1nn(-c2ccccc2)c(C)c1C(=O)OCC(=O)Nc1ccccc1Cl,0,0,0,0,0,0
O=C(CSc1nc(C2CC2)nc2ccccc12)N1c2ccccc2Sc2ccc(C(F)(F)F)cc21,23µM,18µM,0,?,8.2µM,0
O=C(Nc1ccc(N2CCOCC2)c(Cl)c1)c1c(F)c(F)c(F)c(F)c1F,16µM,0,0,0,23µM,0
CS(=O)(=O)c1ccc(Cl)c(NC(=O)COC(=O)CCN2C(=O)C3CC=CCC3C2=O)c1 (stereo unspecified),0,0,0,0,0,0
CC(=O)Oc1c(C)cc(Cl)cc1C(=O)Nc1ccc([N+](=O)[O-])cc1Cl,0.46µM,0,1.2µM,7.3µM,0.52µM,?
CCCn1nc(C(=O)Nc2ccc(S(=O)(=O)Nc3ncccn3)cc2)c2ccccc2c1=O,0,0,0,0,0,0
O=C(CSc1nc2ccccc2s1)c1ccc(O)cc1O,0,0,0,0,?,0
CCN(CC)CCN(C(=O)c1ccco1)c1nc2c(C)cccc2s1,20.6µM,0,-,0,14.6µM,-
CC(=O)Nc1cc(-c2ccc(S(C)(=O)=O)cc2)cn2c(-c3ccc(F)cc3)cnc12,?,0,0,0,?,0
O=C(Nc1ccc2c(c1)OCO2)c1cc(C2CCCCN2C(=O)c2ccc3c(c2)CCO3)on1 (stereo unspecified),26µM,0,0,?,26µM,0
O=C1c2ccccc2C(=O)C1c1cc2ccccc2cn1,7.08µM,0,-,0,1.78µM,-
Cn1c(=O)c2c(SCC(=O)NCc3ccco3)nc(CC(C)(C)C)nc2n(C)c1=O,18.4µM,?,0,?,?,0
CC(C)CNC(=O)c1cc([N+](=O)[O-])ccc1N1CCCCC1,23µM,0,0,0,?,0
Cc1cc(C)cc(NC(=O)C(c2ccccc2)N2CCN(CC(=O)NC3CC3)CC2)c1 (stereo unspecified),0,16µM,0,0,0,0
Cc1nc2ccccc2n1CC(=O)NN,0,0,0,0,0,0
COc1ccc(-n2c(SCC(=O)O)nc3sc4c(c3c2=O)CCCC4)cc1,0,0,0,0,0,0
CC(C)CCC(CCNCc1ccccn1)c1ccc(Cl)cc1 (stereo unspecified),15µM,10µM,?,?,0,?
CCOC(=O)Nc1ccc2c(c1)N(C(=O)CCN1CCN(C)CC1)c1ccccc1S2,0,?,0,0,?,0
